Shown are actives, neighbours in structure and some others; about 3% of the full set was active somewhere.
S16 F2sN tox: Cell viability qHTS assay in S16 Pmp22-F2sN cells; S16 Pmp22-F2sN Schwann cells viability, CellTiter-Glo, 24 h; Potency, µM (top dose mostly 57.5 µM), for inactives: at the top dose activity change, negative = cytotoxicity, usual class: cytotoxic; 43,000 compounds, 0.48% hits; AID 1508642, 2021; further: potency means the concentration at half of the fitted maximal effect; on the % scale 0 is the no-effect control and ±100 the full control effect; nearly all actives have a fitted effect of over 65% in size
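Seed 500-1,000 S16 Pmp22-F2sN cells per well in phenol-red-free DMEM with 10% heat-inactivated FBS; pin-add 23 nL compound; incubate 24 h at 37C; add CellTiter-Glo, wait 15 min protected from light; read luminescence.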
OvCa metastasis: Primary qHTS assay for Inhibitors of ovarian cancer metastasis using an organotypic tumor microenvironment (TME) model | SKOV3ip1-GFP adhesion/invasion on 3D omental model, fluorescence | 46,000 compounds, 0.1% hits | Potency, µM (series often up to 45.8 µM), for inactives: at the top dose activity change, negative = inhibition, hits mostly inhibitors;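 further: potency means the concentration at half of the fitted maximal effect; plate controls were DMSO wells for no effect and tomatine positive control wells for full effect; nearly all actives have a fitted effect of over 65% in size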
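A 3D layer of primary human omental fibroblasts, mesothelial cells, fibronectin and collagen I, grown 48 hr, received SKOV3ip1-GFP cells in serum-free medium plus compounds at 0.36-46 umol/L. After 2 hr RT and 16 hr 37 C, fixed adherent GFP cells were counted; normalized to DMSO and tomatine.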
p53null 32C tox: qHTS Screen for Compounds that Selectively Target Cancer Cells with p53 Mutations: Cytotoxicity of p53 Null Cells at the Permissive Temperature | H1299-neo p53 null cells, ATP luminescence, 24 h, 32C | Potency, µM (highest dose often 46.1 µM), inactives show top-dose activity change, negative = cytotoxicity, usual class: cytotoxic | 55,000 compounds, 0.62% hits;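 further: potency means the concentration at half of the fitted maximal effect; 0% = DMSO only and -100% = full killing by 100 µM tamoxifen; nearly all actives have a fitted effect of over 55% in size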
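Cytotoxicity: H1299-neo (no p53), 32C, 24 h treatment. Concentrations up to 46 uM. Readout cellular ATP, luminescence. Normalization to DMSO basal and tamoxifen 100 uM maximal kill.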
p53null 39C kill: qHTS Screen for Compounds that Selectively Target Cancer Cells with p53 Mutations: Cytotoxicity of p53 Null Cells at the Nonpermissive Temperature; Potency, µM (series often up to 46.1 µM), for the others: at the highest dose activity, negative = cell killing, most hits filed as cytotoxic; H1299 p53-null (neo) cells, 39C, ATPlite viability, 24 h; 55,000 compounds, 0.97% hits; AID 904, 2007;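 further: potency means the concentration at half of the fitted maximal effect; 0% = DMSO only and -100% = full killing by 100 µM tamoxifen; nearly all actives have a fitted effect of over 50% in size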
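ATP-luminescence viability readout (ATPlite, 20 min RT) after 24 hr compound treatment at 39C of H1299-neo or H1299-p53A138V cells; titration up to 46 uM; normalized to DMSO and 100 uM tamoxifen; Hill-fit AC50.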
PMP22 txn prim: Cell-based coincidence reporter assay to measure PMP22 gene transcription in S16 Pmp22-F2sN cells - Primary screen; S16 Pmp22-F2sN Schwann cells (luciferase reporters placed in the Pmp22 gene), FLuc/NLuc coincidence luminescence, 24 h; Potency, µM (series often up to 57.5 µM), inactives show at the top dose activity change, negative = inhibition, most hits filed as inhibitors; 43,000 compounds, 2% hits; AID 1508649, 2021; active means clear falling dose curves in both reporters; inconclusive means both reporters move, but less clearly or upward; inactive means either reporter flat; the % is the NLuc reporter signal; further: potency means the concentration at half of the fitted maximal effect; on the % scale 0 is the no-effect control and ±100 the full control effect
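S16(c9) Schwann cells with FLuc/NLuc coincidence reporter in the Pmp22 3' UTR; compounds pin-transferred, 24 h at 37C. Dual-luciferase read: FLuc first, then NLuc after Stop&Glo, each 10 min at room temperature.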
mTORC1 inh: Acumen qHTS Assay for Inhibitors of the mTORC1 Signaling Pathway in MEF (Tsc2-/-, p53-/-) Cells: Sytravon. AID 493208, 2011. 44,000 compounds, 0.78% hits. Potency, µM (top dose mostly 38.3 µM), for inactives: at the highest dose activity change, negative = inhibition, actives largely listed as inhibitors. Tsc2-/- p53-/- MEF, phospho-rpS6 immunofluorescence/PI, 24 h;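 further: potency means the concentration at half of the fitted maximal effect; plate controls were DMSO for no effect and rapamycin for full effect; nearly all actives have a fitted effect of over 50% in size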
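Read-out: phospho-S6 Alexa-488 intensity over PI intensity per well, scored as % active cells using thresholds from rapamycin (7.5 nM) and DMSO controls. Tsc2-/-, p53-/- MEFs exposed to compound for 24 h; PI cell count recorded as viability.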
NLuc sat counter: Biochemical NLuc saturation counterscreen for small molecule modulators of PMP22 gene expression - Nano-Glo assay. shares compounds with PMP22 txn prim. Secreted NLuc enzyme (filtered S16 cell medium), Nano-Glo luminescence. Potency, µM (doses to about 57.5 µM), without a hit: at the highest dose activity change, negative = inhibition, hits mostly inhibitors. 690 compounds, 4% hits. AID 1508638, 2021; further: potency means the concentration at half of the fitted maximal effect; on the % scale 0 is the no-effect control and ±100 the full control effect
NLuc Km ctr: Biochemical coelenterazine-based NLuc counterscreen for small molecule modulators of PMP22 gene expression - Km assay; Potency, µM (highest dose often 57.5 µM), without a hit: at the highest dose activity change, negative = inhibition, actives largely listed as inhibitors; secreted NLuc enzyme, coelenterazine luminescence, Km conditions; shares compounds with PMP22 txn prim; 690 compounds, 5% hits; AID 1508639, 2021; further: potency means the concentration at half of the fitted maximal effect; on the % scale 0 is the no-effect control and ±100 the full control effect
FLuc ctr PMP22: Biochemical FLuc counterscreen for small molecule modulators of PMP22 gene expression; purified P. pyralis FLuc, luminescence, 10 min; shares compounds with PMP22 txn prim; AID 1508640, 2021; Potency, µM (top dose mostly 57.5 µM), inactives show at the top dose activity, negative = inhibition, usual class: inhibitors; 690 tested, under 10 active; further: % of control where 0% means no effect
Target sequence (P08659 whole entry, looked up): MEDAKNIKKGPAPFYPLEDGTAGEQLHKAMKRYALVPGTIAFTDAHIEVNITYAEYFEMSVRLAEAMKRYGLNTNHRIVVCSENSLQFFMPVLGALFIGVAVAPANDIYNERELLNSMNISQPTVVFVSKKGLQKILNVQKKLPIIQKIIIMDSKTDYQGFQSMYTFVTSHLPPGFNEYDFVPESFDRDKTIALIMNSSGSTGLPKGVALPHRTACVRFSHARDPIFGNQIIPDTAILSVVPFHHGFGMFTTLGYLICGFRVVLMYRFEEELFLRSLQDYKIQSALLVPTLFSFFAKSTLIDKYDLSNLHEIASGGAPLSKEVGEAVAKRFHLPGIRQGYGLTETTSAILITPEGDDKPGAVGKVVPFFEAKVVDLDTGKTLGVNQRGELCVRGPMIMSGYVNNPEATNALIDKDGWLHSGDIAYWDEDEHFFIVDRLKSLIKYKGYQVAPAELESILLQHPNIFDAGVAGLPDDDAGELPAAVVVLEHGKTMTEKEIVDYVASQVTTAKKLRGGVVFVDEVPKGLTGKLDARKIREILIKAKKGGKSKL
S16 F2sN tox cnf: Cell viability qHTS assay in S16 Pmp22-F2sN cells - Confirmatory screen; shares compounds with PMP22 txn prim; S16 Schwann cells viability, CellTiter-Glo ATP luminescence, 24 h; 690 compounds, 7% hits; AID 1508641, 2021; Potency, µM (series often up to 57.5 µM), without a hit: top-dose activity change, negative = viability loss, actives largely listed as cytotoxic; further: potency means the concentration at half of the fitted maximal effect; on the % scale 0 is the no-effect control and ±100 the full control effect
PMP22 txn conf: Cell-based coincidence reporter assay to measure PMP22 gene transcription in S16 Pmp22-F2sN cells - Confirmatory screen; shares compounds with PMP22 txn prim; S16 Schwann cells Pmp22-F2sN, dual luciferase, 24 h; Potency, µM (series often up to 57.5 µM), inactives show top-dose activity change, negative = inhibition, actives largely listed as inhibitors; 690 compounds, 22% hits; AID 1508646, 2021; active means clear falling dose curves in both reporters; inconclusive means both reporters move, but less clearly or upward; inactive means either reporter flat; the % is the FLuc reporter signal; further: potency means the concentration at half of the fitted maximal effect
Numbers without * were called inactive; i = inactive; ? = inconclusive; · = no result given. Unless noted, the call rests on the fitted dose curve; in most records, active means well fitted curve in the direction sought with a large enough effect; inconclusive means small, poorly fitted or top-dose-only effect, or another doubt; inactive means no such curve, though single readings can be large; an effect the other way counts as inactive or inconclusive.

SMILES | S16 F2sN tox | OvCa metastasis | p53null 32C tox | p53null 39C kill | PMP22 txn prim | mTORC1 inh | NLuc sat counter | NLuc Km ctr | FLuc ctr PMP22 | S16 F2sN tox cnf | PMP22 txn conf
O=C(OCc1cc(=O)n2nc(C3CC3)sc2n1)c1ccc(NC(=O)c2ccccc2Cl)cc1 | 6% | -3% | ? | -10% | ? | 5% | · | · | · | · | ·
CC(C)N[C@@H]1CCn2c(=O)[nH]c3cccc(c32)[C@@H]1O | · | 5% | · | · | · | · | · | · | · | · | ·
O=C(Nc1nc2ccccc2s1)c1cccn(Cc2ccccc2)c1=O | 14% | i | ? | 8% | -17% | -2% | · | · | · | · | ·
CO[C@H]1CCC(O[C@H]2C[C@H]([C@]3(C)CC[C@]4(C[C@H](O)[C@@H](C)[C@@H]([C@@H](C)C=C(C)C(=O)[C@H](C)C[C@H](C)C(=O)O)O4)O3)O[C@]3(O[C@@H]([C@H]4O[C@@](O)(CO)[C@H](C)C[C@H]4C)C[C@H]3C)[C@H]2C)O[C@H]1C (stereo not given in full) | · | -19% | · | · | · | · | · | · | · | · | ·
COc1ccc(CNC(=O)Cn2c(SCC(=O)Nc3ccc(C)c(C)c3)nc3ccccc32)cc1 | -29% | ? | ? | ? | ? | 16µM* | · | · | · | · | ·
Cc1ccc(Cl)cc1Nc1nn2c(=O)c3ccc(C(=O)NCc4cccs4)cc3nc2s1 | 25µM* | -7% | ? | 29% | 8.4µM* | -1% | -8% | -3% | 0% | 27µM* | ?
COc1ccc(-c2cc(=O)c3cc(OCC(=O)OC(C)C)ccc3o2)cc1 | -1% | 1% | 3.2µM* | 5µM* | -4% | -8% | · | · | · | · | ·
CC1(N2CCC(n3c([C@@H]4CCCNC4)nc4ccccc43)CC2)CCCCCCC1 | · | 6% | · | · | · | · | · | · | · | · | ·
CCN1C[C@]2(OC(=O)c3ccccc3NC(C)=O)CC[C@H](OC)[C@@]34[C@H]5CC6[C@@H](OC)C[C@](O)(C(C[C@@H]23)[C@@H]14)[C@@]5(O)[C@@H]6OC | · | -1% | · | · | · | · | · | · | · | · | ·

From PubChem BioAssay
